An excerpt weighted towards active compounds, which were near 4.8% of everything screened.
hgDAF-12 ag: H. glycines DAF-12 receptor agonists, primary screen, cell-based, luminescence, HEK293, GAL4 fusion, UAS-luciferase | HEK293 GAL4-hgDAF12 UAS-luciferase reporter, agonist luminescence; normalized to butyrate control | activation, % at 6.8 µM | Nuclear hormone receptor DAF-12 (Heterodera glycines), GAL4 fusion | 370,000 compounds, 1.8% hits;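 active = activation above a cutoff set at the mean of all screened compounds plus 3 SD, cut at about 10% in these data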;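 note: 0% = DMSO wells and 100% = sodium butyrate wells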
SMARCA2 activ: SMARCA2 (BRM) function activators, primary screen, cell-based, luminescence, high throughput. MG213 cells, MMTV-luciferase reporter, dexamethasone, overnight. activation, % at 9.1 µM. 370,000 compounds, 1% hits. AID 652017, 2013; in the data active = activation above about 7.8%;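 note: 0% = vehicle wells and 100% = reference activator wells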
ssDAF12 agonist: S. stercoralis DAF-12 nuclear receptor activators, primary screen, cell-based, luminescence, HEK293, GRIP1 co-expression, lit1-tk-luc; Nuclear hormone receptor DAF-12 (Strongyloides stercoralis); HEK293 ssDAF-12/GRIP1 lit1-tk-luc reporter; % of 3 µM dafachronic acid response; activation, % at 6.8 µM; 370,000 compounds, 1% hits; AID 652126, 2013;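 active = activation above the mean over all tested compounds plus 3 SD, cut at about 0.9% in these data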;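 note: 0% = DMSO-only wells and 100% = 3 µM delta7-dafachronic acid wells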
DAX1 inh-1: DAX1 (NR0B1) inhibitors, primary screen, cell-based, HEK293, Gal4-DAX1, luciferase luminescence; HEK293 Gal4-DAX1 luciferase reporter; inhibition, % at 6.75 µM; 340,000 compounds, 0.99% hits; AID 504766, 2011;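 active = inhibition above the mean over all tested compounds plus 3 SD, cut at about 4.2% in these data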;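 note: 0% = DAX1-transfected cells with DMSO and 100% = empty-vector control cells with DMSO; inhibition shows as a rise in luminescence from relieved DAX1 repression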
Target sequence (P51843 207-470 limits assumed): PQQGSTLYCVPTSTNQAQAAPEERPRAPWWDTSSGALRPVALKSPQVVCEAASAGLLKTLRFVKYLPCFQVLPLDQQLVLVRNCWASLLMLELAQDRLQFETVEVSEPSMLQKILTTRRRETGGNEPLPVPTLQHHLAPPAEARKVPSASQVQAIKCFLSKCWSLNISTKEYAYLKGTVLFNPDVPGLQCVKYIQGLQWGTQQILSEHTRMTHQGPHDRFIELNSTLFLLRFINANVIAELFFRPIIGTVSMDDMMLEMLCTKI
DAX1 inh-2: DAX1 (NR0B1) inhibitors on StAR promoter, primary screen, cell-based, luminescence, SF-1 (NR5A1), full-length DAX-1 | 370,000 compounds, 1.1% hits | inhibition, % at 6.8 µM | HEK293T StAR-luciferase reporter, SF-1/DAX-1 repression relief | AID 652010, 2013;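 active = inhibition above the mean over all tested compounds plus 3 SD, cut at about 3.6% in these data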;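 note: 0% = DAX-1 cells with DMSO and 100% = cells lacking DAX-1 with DMSO; higher inhibition means more luminescence from relief of DAX-1 repression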
hcDAF12 agonist: H. contortus DAF-12 nuclear receptor activators, primary screen, cell-based, luminescence, HEK293, lit1-tk-luc reporter; HEK293 hcDAF-12 lit1-tk-luc reporter; 0% DMSO, 100% Δ7-dafachronic acid; activation, % at 6.8 µM; 370,000 compounds, 1.4% hits; AID 652067, 2013;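 active = activation above the mean of all tested compounds plus 3 SD, cut at about 5.5% in these data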;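 note: 100% = response to 3 µM Δ7-dafachronic acid high control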
* = called active by the depositor.

For Cc1cc2nc(-c3ccc(F)cc3)c(Cc3cccc(Cl)c3)n2c(C)c1Br the results were hgDAF-12 ag 1, SMARCA2 activ -4, ssDAF12 agonist 1.5*, DAX1 inh-2 1 and hcDAF12 agonist 5.6*.
`CC(NCC(=O)NCCc1ccc(S(N)(=O)=O)cc1)c1ccc(F)cc1` (stereo not given) gave hgDAF-12 ag 2, SMARCA2 activ -1, ssDAF12 agonist 0, DAX1 inh-1 1, DAX1 inh-2 1 and hcDAF12 agonist 1.
Screening O=C(CSc1cccs1)Nc1ccc(Cl)cc1 returned hgDAF-12 ag 4, SMARCA2 activ 2, ssDAF12 agonist -1, DAX1 inh-1 4.9*, DAX1 inh-2 0 and hcDAF12 agonist 2.
`O=C(Nc1ccc(F)cc1)C(c1cc2ccccc2o1)N1CCN(c2cccc(C(F)(F)F)n2)CC1` (stereo not given) gave hgDAF-12 ag -1, SMARCA2 activ 5, ssDAF12 agonist 2.3*, DAX1 inh-2 1 and hcDAF12 agonist 1.
For CCN1CCc2c(OCC(=O)N3CCCCC3)cccc2C1=O the results were hgDAF-12 ag 2, SMARCA2 activ -4, ssDAF12 agonist -1, DAX1 inh-1 1, DAX1 inh-2 0 and hcDAF12 agonist 1.
For C=CCN1C[C@@H](COCc2ccccc2)Oc2cc(F)ccc2S1(=O)=O the results were hgDAF-12 ag 0, SMARCA2 activ -2, ssDAF12 agonist -2, DAX1 inh-2 -1 and hcDAF12 agonist -3.
COc1ccc(-c2csc(NC(=O)COC(=O)c3ccco3)n2)cc1 was read as hgDAF-12 ag 11*, SMARCA2 activ 0, ssDAF12 agonist -1, DAX1 inh-1 -1, DAX1 inh-2 2 and hcDAF12 agonist 3.
`COCCn1c(SCC(=O)N2CCC(C)CC2)nc2ccccc2c1=O` gave hgDAF-12 ag 0, SMARCA2 activ -3, ssDAF12 agonist -2, DAX1 inh-1 -1, DAX1 inh-2 -1 and hcDAF12 agonist -2.
For COCCNC(=O)C1(C)C=CC2(CCCCC2)N1C(=O)c1ccccc1 (stereo not given) the results were hgDAF-12 ag 2, SMARCA2 activ 1, ssDAF12 agonist -1, DAX1 inh-1 4.7*, DAX1 inh-2 0 and hcDAF12 agonist 0.
`CN(C(=O)COC(=O)c1cccnc1Cl)C1CCCCC1` gave hgDAF-12 ag 4, SMARCA2 activ 3, ssDAF12 agonist 0, DAX1 inh-1 1, DAX1 inh-2 4.5* and hcDAF12 agonist 3.
Screening CCS(=O)(=O)Nc1cccc(-c2nc3cccnc3s2)c1 returned hgDAF-12 ag 9, SMARCA2 activ -1, ssDAF12 agonist 0, DAX1 inh-1 -2, DAX1 inh-2 1 and hcDAF12 agonist 1.
`CCOC(=O)CNC(=O)/C=C/c1ccc2c(c1)OCO2` gave hgDAF-12 ag 7, SMARCA2 activ -5, ssDAF12 agonist 0.9*, DAX1 inh-1 0, DAX1 inh-2 0 and hcDAF12 agonist 0.
For CC(=O)NCCNC(=O)c1ccc(CSc2ccc(Cl)cc2)cc1 the results were hgDAF-12 ag 8, SMARCA2 activ 0, ssDAF12 agonist 0.9*, DAX1 inh-1 4, DAX1 inh-2 2 and hcDAF12 agonist 2.
For CNc1ncc(Cc2ccccc2)s1 the results were hgDAF-12 ag 4, SMARCA2 activ -3, ssDAF12 agonist -1, DAX1 inh-1 0, DAX1 inh-2 0 and hcDAF12 agonist 0.
`Nc1cccc(Oc2ccc3c(c2)C(=O)N(CC2CCCO2)C3=O)c1` (stereo not given) gave hgDAF-12 ag 11*, SMARCA2 activ 2, ssDAF12 agonist -1, DAX1 inh-1 2, DAX1 inh-2 0 and hcDAF12 agonist 4.

Source: PubChem (The Scripps Research Institute Molecular Screening Center)
